# From PubChem BioAssay AID777 (Sanford-Burnham Center for Chemical Genomics, 2007)
# Out of some 96,000 compounds screened, about 19,000 (20%) were called active.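 Rule for the calls: active = blocking of liver enzyme CYP2C9 beyond about 50% at 5 µM (limit read from the data); inactive = the rest.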 Only a sample is shown.
# Target: Cytochrome P450 2C9 (Homo sapiens) (UniProt P11712)
# Test: blockers of cytochrome P450 2C9 activity – biochemical, luminescence, ADME assay, primary screen (AID 777)
# Conditions: CYP2C9 Supersomes, luciferin-H conversion, at 5 µM, stronger effect = higher value
# Sequence of Cytochrome P450 2C9 (Homo sapiens) (P11712 whole entry, looked up): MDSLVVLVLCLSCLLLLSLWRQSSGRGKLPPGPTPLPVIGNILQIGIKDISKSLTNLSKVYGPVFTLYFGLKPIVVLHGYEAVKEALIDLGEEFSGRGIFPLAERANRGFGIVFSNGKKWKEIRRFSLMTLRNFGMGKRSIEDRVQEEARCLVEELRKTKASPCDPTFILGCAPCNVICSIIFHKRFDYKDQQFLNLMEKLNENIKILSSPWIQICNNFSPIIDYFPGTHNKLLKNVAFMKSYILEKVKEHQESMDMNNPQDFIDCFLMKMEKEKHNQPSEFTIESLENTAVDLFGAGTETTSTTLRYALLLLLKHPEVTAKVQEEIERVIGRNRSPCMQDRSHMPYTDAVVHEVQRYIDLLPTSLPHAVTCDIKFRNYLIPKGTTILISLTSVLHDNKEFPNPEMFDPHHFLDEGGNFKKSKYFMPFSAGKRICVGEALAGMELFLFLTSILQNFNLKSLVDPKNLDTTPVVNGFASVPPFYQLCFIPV
row,Structure (SMILES),inhibition
1,CC(C)(C)C(=O)CCN1C(=O)C2(OCCO2)c2ccccc21,7.8% (inactive)
2,N#Cc1c(N)nc2c3c(sc(=N)c2c1N)NC(=O)CC3c1ccccc1Cl (stereo unspecified),8.6% (inactive)
3,c1ccc(-n2nnnc2N2CCOCC2)cc1,-5.9% (inactive)
4,COc1ccc(C(=O)CN2C(=O)NC(C)(c3ccc(C)cc3)C2=O)cc1OC (stereo unspecified),17.2% (inactive)
5,O=C(NCc1ccccc1Cl)c1csc2c1CCCCC2,-153% (inactive)
6,O=c1c2ccccc2oc2nc(C3CCCCC3)n(Cc3ccco3)c(=O)c12,20.1% (inactive)
7,CC(=O)N1CCCc2cc(S(=O)(=O)CCC(=O)N3CCN(c4ccccc4)CC3)ccc21,-45.2% (inactive)
8,O=C(O)CCCC(=O)Nc1ccccc1-n1ccnc1,0.8% (inactive)
9,CO/N=C/c1ccc(N2CCN(C(=O)c3cccc(Cl)c3)CC2)c([N+](=O)[O-])c1,14.4% (inactive)
10,CCCCc1cc(=O)oc2cc(C)cc(OCc3nn[nH]n3)c12,67.5% (active)
11,FC(F)(F)c1cnc(Oc2ccccc2-c2nnc(-c3ccc(Cl)cc3)o2)c(Cl)c1,81.1% (active)
12,CCN1CCN(c2c(Cl)cccc2NC(=O)c2ccc(Br)o2)CC1,64.7% (active)
13,COc1ccc(C2C(C(C)=O)=C(O)C(=O)N2c2nccs2)cc1 (stereo unspecified),5% (inactive)
14,CC(C)CCNC(=O)C1CCCN(S(=O)(=O)c2ccc(F)cc2)C1 (stereo unspecified),-10.8% (inactive)
15,CCOc1nc(-c2ccc(OC)cc2)ccc1-c1noc(-c2cc(OC)c(OC)c(OC)c2)n1,8.3% (inactive)
16,CCCCC(CC)C(=O)Nc1ccc(Cl)cn1 (stereo unspecified),7.6% (inactive)
17,CC(NC(=O)C1CCC(CNc2c(N3CCOCC3)c(=O)c2=O)CC1)c1ccccc1 (stereo unspecified),-6.7% (inactive)
18,COc1cc(/C=N\NC(=O)CNC(=O)c2cccc([N+](=O)[O-])c2)ccc1O,-11.8% (inactive)
19,O=C(O)CCC(=O)N(Cc1ccco1)c1nc(-c2ccccc2)cs1,5.2% (inactive)
20,CCCCSc1nnc(-c2ccc(NC(=O)CC)cc2)n1C,-15.8% (inactive)
21,COc1ccccc1CNC(=O)C1CCN(S(C)(=O)=O)CC1,-17.1% (inactive)
22,COc1ccc(C(=O)c2oc3ccc(Br)cc3c2NC(C)=O)cc1,1.7% (inactive)
23,O=S(=O)(O)c1nc2ccccc2n1Cc1ccc(Cl)cc1,43.6% (inactive)
24,COC(=O)c1ccc(NC(=O)CSc2nnc(Cc3cccn3C)n2-c2ccc(F)cc2)cc1,19.2% (inactive)
25,O=C(c1ccc(CN2CCOCC2)cc1)N1CCN(c2ccccc2F)CC1,51.8% (active)
26,Cc1cccc(N2CCN(C(c3ccccc3)c3nnnn3CC3CCCO3)CC2)c1C (stereo unspecified),37.3% (inactive)
